# DAX1 inh-1: inhibits human nuclear receptor DAX1; P51843; HEK293 Gal4-DAX1 luciferase reporter, luminescence; inhibition, % at 6.75 µM; 0.99% of 340,000 active; AID 504766;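 active means inhibition above the mean over all tested compounds plus 3 SD, cut at about 4.2% in these data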;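 further: 0% = DAX1-transfected cells with DMSO and 100% = empty-vector control cells with DMSO; inhibition shows as a rise in luminescence from relieved DAX1 repression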
# Target sequence (P51843 207-470 limits assumed): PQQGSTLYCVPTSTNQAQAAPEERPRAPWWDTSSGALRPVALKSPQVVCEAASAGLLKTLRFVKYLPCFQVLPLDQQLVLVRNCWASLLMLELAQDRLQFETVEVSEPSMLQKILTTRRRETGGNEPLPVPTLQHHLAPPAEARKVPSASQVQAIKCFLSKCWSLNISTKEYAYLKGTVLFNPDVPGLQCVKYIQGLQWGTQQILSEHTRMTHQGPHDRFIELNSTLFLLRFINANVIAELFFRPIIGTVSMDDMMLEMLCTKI
# hcDAF12 agonist: activators of H. contortus DAF-12 nuclear receptor; HEK293 hcDAF-12 lit1-tk-luc reporter, luminescence; 0% DMSO, 100% Δ7-dafachronic acid; activation, % at 6.8 µM; 1.4% of 370,000 active; AID 652067;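 active means activation above the mean of all tested compounds plus 3 SD, cut at about 5.5% in these data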;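 further: 100% = response to 3 µM Δ7-dafachronic acid high control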
# SMARCA2 activ: SMARCA2 function activation, primary screen; MG213 cells, MMTV-luciferase reporter, dexamethasone, overnight; activation, % at 9.1 µM; 1% of 370,000 active; AID 652017; in the data active means activation above about 7.8%;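 further: 0% = vehicle wells and 100% = reference activator wells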
# ssDAF12 agonist: activates DAF-12 receptor from parasite S. stercoralis. HEK293 ssDAF-12/GRIP1 lit1-tk-luc reporter, luminescence; % of 3 µM dafachronic acid response. activation, % at 6.8 µM. AID 652126. 1% of 370,000 active;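 active means activation above the mean over all tested compounds plus 3 SD, cut at about 0.9% in these data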;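 further: 0% = DMSO-only wells and 100% = 3 µM delta7-dafachronic acid wells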
# DAX1 inh-2: inhibitors of DAX1 repression of SF-1 activated StAR promoter. inhibition, % at 6.8 µM. 1.1% of 370,000 active. AID 652010. HEK293T StAR-luciferase reporter, SF-1/DAX-1 repression relief;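 active means inhibition above the mean over all tested compounds plus 3 SD, cut at about 3.6% in these data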;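 further: 0% = DAX-1 cells with DMSO and 100% = cells lacking DAX-1 with DMSO; higher inhibition means more luminescence from relief of DAX-1 repression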
# hgDAF-12 ag: activates the H. glycines DAF-12 receptor ligand-binding domain; HEK293 GAL4-hgDAF12 UAS-luciferase reporter, agonist luminescence; normalized to butyrate control; activation, % at 6.8 µM; 1.8% of 370,000 active; AID 687014;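 active means activation above a cutoff set at the mean of all screened compounds plus 3 SD, cut at about 10% in these data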;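 further: 0% = DMSO wells and 100% = sodium butyrate wells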
# hgDAF12 conf: confirmation of H. glycines DAF-12 agonists | shares compounds with hgDAF-12 ag | HEK293 GAL4-hgDAF12 luciferase reporter, agonist mode; percent of butyrate response | activation, % at 6.8 µM | 80% of 3,300 active | AID 743050;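 active means mean activation over triplicate wells above the hit cutoff derived from the earlier primary screen, cut at about 11% in these data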;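 further: 0% = DMSO low control and 100% = 2 mM sodium butyrate high control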
# LXR ag 2: counter-screen for DAF-12 agonists: agonists of human LXR-beta; 3,300 tested, under 10 active; activation, % at 6.8 µM; shares compounds with hgDAF-12 ag; HEK293 Gal4-LXR luciferase reporter, 24 h; AID 743051;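 active means mean activation of the triplicate above a set limit carried over from the primary screen, none filed active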
# * marks the source's active call; other numbers are inactive results; . = no result given. Compounds with a hit are over-represented: about 4.8% of the library has one in this group of screens.
SMILES,DAX1 inh-1,hcDAF12 agonist,SMARCA2 activ,ssDAF12 agonist,DAX1 inh-2,hgDAF-12 ag,hgDAF12 conf,LXR ag 2
Cc1nc(Nc2ncc(C(=O)Nc3c(C)cccc3Cl)s2)cc(N2CCN(CCO)CC2)n1,.,-7,8,-2,4.4*,15*,5,0
CN(C)/C=N/C(=S)Nc1ccc(Cl)cc1,2,1,2,-1,1,14*,11*,0
CC(=O)c1sc(N/N=C\c2ccc(N(C)C)cc2)nc1C,4.5*,3,5,0,2,14*,16*,1
Cc1cc(C(=O)CN2C(=O)c3cccc(N)c3C2=O)c(C)n1Cc1cccs1,2,6.0*,7,1.0*,4.1*,15*,15*,1
CC(=O)Nc1cccc(-c2cn3ccc(C)cc3n2)c1,0,3,5,0,3.9*,14*,12*,1
NC(=O)CSc1nnc(NC(=O)c2ccc(S(=O)(=O)N3CCCCC3)cc2)s1,3,-1,2,-1,-1,0,.,.
O=c1c2cc(Cl)ccc2nc(-c2ccccc2)n1O,0,-1,5,-1,0,2,.,.
Cc1ccc2cc3cc(C(=O)NCCC(C)C)oc3nc2c1,0,-2,0,-1,-1,-1,.,.
Nc1cc(C(F)(F)F)ccc1OCC1CCCO1 (stereo not given),-4,-3,-1,-1,0,2,.,.
O=C(CSc1nc2ccccc2c(=O)n1-c1ccc(F)cc1F)NC1CC1,0,-2,-5,-1,1,-2,.,.
CN(C)/C=C/C(=O)/C=C/c1ccc(Cl)cc1,0,-1,-3,-1,0,-5,.,.
COc1ccc(NS(=O)(=O)c2ccc(N3CCOCC3)c(NC(=O)c3ccccc3Cl)c2)cc1,-1,-3,3,-1,1,1,.,.
O=C(Cc1ccccc1)N/N=C/c1ccc2c(c1)OCO2,.,4,4,-1,1,16*,12*,0
CCN(CC)CCn1c(NC(=O)c2ccc(C(F)(F)F)cc2)nc2ccccc21,1,0,2,-1,0,0,.,.
C/C(=N/NC(=O)c1ccccc1)C1=C(O)CC(C)(C)CC1=O,2,3,5,-1,2,14*,3,0
COc1ccc(/C=N/NC(=O)c2sccc2C)c2ccccc12,6.2*,3,7,0,1,15*,5,0
O=C(N/N=C/c1cccc(F)c1)c1ccc(Cl)cc1,3,2,3,0,3.7*,18*,12*,0
CCOc1ccc(-c2ccc(SCC(=O)Nc3nnc(C)s3)nn2)cc1,1,1,2,0,4.3*,13*,17*,1
COc1ccc(NC(=O)Nc2nc3c(s2)CCCC3)cc1,3,4,1,0,3,19*,16*,1
CC1(C)Cc2cccc(OCC(=O)OCc3nnc(-c4ccc([N+](=O)[O-])cc4)o3)c2O1,0,0,-1,-1,-1,2,.,.
O=C(Nc1ccon1)c1ccc(N2CCCCC2)c([N+](=O)[O-])c1,2,3,5,0,2,15*,17*,1
O=C(N/N=C/c1ccc(OC(=O)c2ccco2)cc1)c1ccccn1,.,3,7,0,4.0*,17*,15*,1
CCOC(=O)C(Cc1c[nH]c2ccccc12)NC(=O)c1ccccc1Br (stereo not given),1,3,1,-1,0,14*,5,0
Clc1ccc(-c2ccn[nH]2)cc1,1,0,-2,-1,0,5,.,.
CC(C)Cn1c(/C=C/c2ccccc2)nc2ccccc21,0,1,3,0,3,14*,9,0
SMILES,DAX1 inh-1,hcDAF12 agonist,SMARCA2 activ,ssDAF12 agonist,DAX1 inh-2,hgDAF-12 ag,hgDAF12 conf,LXR ag 2
O=C(Nc1nccs1)c1ccc(-c2ccc([N+](=O)[O-])cc2)o1,0,4,6,0,2,18*,12*,1
CCOC(=O)C1CN(S(=O)(=O)c2ccccc2)c2cc(S(=O)(=O)CC)ccc2O1 (stereo not given),0,-2,-1,-1,0,2,.,.
O=C(NCCc1ccccc1)c1c(F)cccc1F,1,3,7,0,3.9*,14*,12*,1
Nc1ccc(-c2nc3ccc([N+](=O)[O-])cc3[nH]2)cc1,2,2,5,0,4.3*,16*,15*,1
CNc1nc(C)c(C(=O)OCC(=O)OC)s1,0,0,0,-1,0,-2,.,.
COc1ccc(/C=N/NC(=O)CCc2n[nH]c(=O)[nH]c2=O)cc1OC,-1,-2,-4,-1,0,-6,.,.
COc1cccc2cc(-c3ccccc3)c(=O)oc12,1,5.8*,4,1,2,16*,14*,1
O=C(c1ccco1)N1CCN(c2nc(-c3ccc(F)cc3)cs2)CC1,0,-2,-2,-1,0,0,.,.
Cc1cccc(NC(=O)C2CCCN2C(=O)OCc2ccccc2)c1 (stereo not given),0,-1,0,-1,-1,4,.,.
CC(C)(C)NC(=O)C(Cc1ccccc1)NS(=O)(=O)c1ccc2c(c1)CCC(=O)N2 (stereo not given),0,0,-2,-1,0,0,.,.
N/C(=N\OC(=O)COc1cc(Cl)c(Cl)cc1Cl)c1ccccn1,.,1,4,-1,3,14*,12*,1
CSCCC(NS(=O)(=O)c1cccc(C(F)(F)F)c1)C(=O)N(C)Cc1ccc2c(c1)OCCO2 (stereo not given),1,-2,0,-1,-2,0,.,.
COc1cccc(C(=O)NC(=O)Nc2cc(C)[nH]n2)c1,8.1*,4,5,0,3,15*,14*,1
O=C(c1ccc2nc(Cc3ccccc3F)oc2c1)N1CCCC1,2,5,4,0,3,15*,14*,0
N#Cc1ccc(OCC(=O)N2CCc3ccccc32)cc1,1,3,5,-1,2,5,.,.
COc1ccc(N/C(C)=C/C(=O)c2ccccc2)cc1,0,1,-1,0,1,-1,.,.
CCOc1ccc(OCC(=O)OCC(=O)N2CCN(C(=O)c3ccco3)CC2)cc1,-1,0,-3,-1,0,0,.,.
Cc1ccc(S(=O)(=O)/N=C(/NNC(=O)c2cccc(Cl)c2)c2ccccc2)cc1,1,5,5,1,2,14*,21*,1
COC(=O)[C@]12C[C@H](CC(=O)N3CCOCC3)C(=O)N(CCc3ccc(OC)c(OC)c3)C1=C[C@H](COCc1ccccc1)O[C@@H]2C,.,-3,-6,-1,-2,-3,.,.
O=C(NC1CCCCCCC1O)c1ccccc1 (stereo not given),0,0,4,0,0,6,.,.
Cc1ccc(-c2nc3ccccc3s2)cc1NC(=S)NC(=O)c1ccccc1,3,5.7*,5,1.6*,2,15*,16*,1
